# Assay results as given in PubChem BioAssay (NCI).
# “And” between values parts separate entries of the source, which are not always exact repeats. Equal values may be shown once. About 83,000 compounds went through this panel and 20% of them were active in at least one assay; those are over-represented in the sample as a whole.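 How to read the values: 0–100, growth inhibition (40 = 60% inhibited); 0, no net growth; -100 to 0, cell death (-40 = 40% of starting cells died; -100 = all dead).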 Unmarked numbers belong to inactive results. The source made the active and inactive calls. Rule for the calls: active = growth percent below 10; inactive = the rest.
# Tested on: NCI-H226 lung
# Assay: NCI-60 one-dose screen, 48 h (100 = growth as untreated, 0 = no growth, -100 = all killed)
# Conditions: 10 µM unless noted
row,SMILES,growth
1,O=C(/C=C\c1cc(Br)ccc1O)/C=C/c1cc(Br)ccc1O,-64.8% (active)
2,O=Nc1ccccc1N=O,88.5%
3,COC(=O)Nc1nc2ccc(C(=O)c3ccccc3)cc2[nH]1,50.9% and 80.4% and 109%
4,CCCCCC(CCCCC)C(=O)O,112%
5,Oc1c(Br)c(Br)c(O)c(Br)c1Br,113%
6,CCCCCCCCCCCCCCCCOP(=O)([O-])OCC[N+](C)(C)C,31.5%
7,CC1SC(=S)N(c2ccc(Cl)cc2)C1=O (configuration not stated),92.9% and 97.2%
8,Cc1ccc2nc(-[n+]3cc4ccccc4cc3C)ccc2c1,53.7%
9,O=C(Nc1ccccc1)Oc1c(Cl)c(Cl)c(Cl)c(Cl)c1Cl,96.2% and 88.3%
10,NC(=O)/C=C/C(=O)c1c(Cl)cccc1Cl,37.9%
11,S=C(N/N=C/c1ccccn1)Nc1ccccn1,12.1%
12,CC1=CC(O)C2CC1C2(C)C (configuration not stated),98.1% and 97.9%
13,Cc1ccnc2c1ccc1c(C)ccnc12,17.4%
14,O=C(Oc1cccc2cccnc12)c1ccccc1,110% and 102%
15,CC1(C)CC([P+](c2ccccc2)(c2ccccc2)c2ccccc2)=NN1,53.1%
16,CCCCCCCCCCCCCCCCN(CC)CC,-65.9% (active)

# Tested on: NCI-H322M lung
# Assay: as above
# Conditions: 10 µM unless noted
row,SMILES,growth
1,Oc1ccc(/C=N/NC(=S)Nc2ccccc2)nc1,21.2%
2,COc1ccccc1OC(=O)Oc1ccccc1OC,94.3% and 99.5%
3,O=C1C=CC(=O)N1C1c2ccccc2-c2ccccc21,94.6%
4,O=C(CC1(O)C(=O)Nc2c(Cl)ccc(Cl)c21)c1ccc(Cl)cc1Cl (configuration not stated),108%
5,Cc1cc2nc(CS)[nH]c2cc1C,76.4%
6,O=C(Nc1cccc(Br)c1)Oc1ccc(Cl)c2cccnc12,82.3% [100 µM]
7,CN(C)c1ccc(N=Nc2cccc3ccccc23)cc1,94.4%
8,O=[N+]([O-])c1ccc(N=Nc2ccc(O)cc2O)cc1,84.8%
9,CC(C)(C)CC(C)(C)c1ccc(OCCSC(=N)N)cc1,71.6%
10,CCCCCCCCCCCCCCCC[N+](C)(CCO)Cc1cnc[nH]1 (configuration not stated),20.3%
11,Nc1nc(N)c2nc(CNc3ccc(C(=O)NC(CCC(=O)O)C(=O)O)cc3)cnc2n1 (configuration not stated),51.2% and 50.8%
12,Cc1ccc2c(ccc3c[n+]4c5ccccc5ccc4n32)c1,12.7%
13,CN(Cc1cnc2nc(N)nc(N)c2n1)c1ccc(C(=O)NC(CCC(=O)O)C(=O)O)cc1 (configuration not stated),48.6%
14,NC(=S)N/N=C\c1nccc2c(C(F)(F)C(F)(F)C(F)(F)F)cccc12,-1.69% (active)
15,CCC(CC)COC(=O)c1ccc(O)c(O)c1,85.3%
16,O=C(/C=C/C=C/c1ccccc1)c1ccco1,110%
17,C/C=C1\SC(=S)NC1=O,108%

row,SMILES,growth
1,O=C(/C=C\c1cc(Br)ccc1O)/C=C/c1cc(Br)ccc1O,6.71% (active)
2,O=Nc1ccccc1N=O,84.2%
3,COC(=O)Nc1nc2ccc(C(=O)c3ccccc3)cc2[nH]1,56.9% and 66.1% and 44.1%
4,CCCCCC(CCCCC)C(=O)O,103%
5,Oc1c(Br)c(Br)c(O)c(Br)c1Br,105%
6,CCCCCCCCCCCCCCCCOP(=O)([O-])OCC[N+](C)(C)C,81.8%
7,CC1SC(=S)N(c2ccc(Cl)cc2)C1=O (configuration not stated),89.5% and 89.8%
8,Cc1ccc2nc(-[n+]3cc4ccccc4cc3C)ccc2c1,85.2%
9,O=C(Nc1ccccc1)Oc1c(Cl)c(Cl)c(Cl)c(Cl)c1Cl,94.1% and 106%
10,NC(=O)/C=C/C(=O)c1c(Cl)cccc1Cl,19.1%
11,S=C(N/N=C/c1ccccn1)Nc1ccccn1,22.4%
12,CC1=CC(O)C2CC1C2(C)C (configuration not stated),101% and 97.1%
13,Cc1ccnc2c1ccc1c(C)ccnc12,19%
14,O=C(Oc1cccc2cccnc12)c1ccccc1,107% and 117%
15,CC1(C)CC([P+](c2ccccc2)(c2ccccc2)c2ccccc2)=NN1,81.1%
16,CCCCCCCCCCCCCCCCN(CC)CC,14.5%

# Tested on: HOP-62 NSCLC
# Assay: as above
# Conditions: 10 µM unless noted
row,SMILES,growth
1,Oc1ccc(/C=N/NC(=S)Nc2ccccc2)nc1,12.2%
2,COc1ccccc1OC(=O)Oc1ccccc1OC,120% and 100%
3,O=C1C=CC(=O)N1C1c2ccccc2-c2ccccc21,96.3%
4,O=C(CC1(O)C(=O)Nc2c(Cl)ccc(Cl)c21)c1ccc(Cl)cc1Cl (configuration not stated),70.2%
5,Cc1cc2nc(CS)[nH]c2cc1C,92.7%
6,O=C(Nc1cccc(Br)c1)Oc1ccc(Cl)c2cccnc12,31% [100 µM]
7,CN(C)c1ccc(N=Nc2cccc3ccccc23)cc1,85.7%
8,O=[N+]([O-])c1ccc(N=Nc2ccc(O)cc2O)cc1,93.6%
9,CC(C)(C)CC(C)(C)c1ccc(OCCSC(=N)N)cc1,98.4%
10,CCCCCCCCCCCCCCCC[N+](C)(CCO)Cc1cnc[nH]1 (configuration not stated),-64.2% (active)
11,Nc1nc(N)c2nc(CNc3ccc(C(=O)NC(CCC(=O)O)C(=O)O)cc3)cnc2n1 (configuration not stated),39.1% and 11.7%
12,Cc1ccc2c(ccc3c[n+]4c5ccccc5ccc4n32)c1,0.81% (active)
13,CN(Cc1cnc2nc(N)nc(N)c2n1)c1ccc(C(=O)NC(CCC(=O)O)C(=O)O)cc1 (configuration not stated),43%
14,NC(=S)N/N=C\c1nccc2c(C(F)(F)C(F)(F)C(F)(F)F)cccc12,-7.59% (active)
15,CCC(CC)COC(=O)c1ccc(O)c(O)c1,50.3%
16,O=C(/C=C/C=C/c1ccccc1)c1ccco1,117%
17,C/C=C1\SC(=S)NC1=O,100%

row,SMILES,growth
1,O=C(/C=C\c1cc(Br)ccc1O)/C=C/c1cc(Br)ccc1O,-57.3% (active)
2,O=Nc1ccccc1N=O,96%
3,COC(=O)Nc1nc2ccc(C(=O)c3ccccc3)cc2[nH]1,30.4% and 21.9% and 49.2%
4,CCCCCC(CCCCC)C(=O)O,98.1%
5,Oc1c(Br)c(Br)c(O)c(Br)c1Br,146%
6,CCCCCCCCCCCCCCCCOP(=O)([O-])OCC[N+](C)(C)C,19.5%
7,CC1SC(=S)N(c2ccc(Cl)cc2)C1=O (configuration not stated),92.4% and 92.7%
8,Cc1ccc2nc(-[n+]3cc4ccccc4cc3C)ccc2c1,37.1%
9,O=C(Nc1ccccc1)Oc1c(Cl)c(Cl)c(Cl)c(Cl)c1Cl,101% and 78.8%
10,NC(=O)/C=C/C(=O)c1c(Cl)cccc1Cl,-4.87% (active)
11,S=C(N/N=C/c1ccccn1)Nc1ccccn1,13.7%
12,CC1=CC(O)C2CC1C2(C)C (configuration not stated),93.4% and 102%
13,Cc1ccnc2c1ccc1c(C)ccnc12,6.08% (active)
14,O=C(Oc1cccc2cccnc12)c1ccccc1,98.8% and 106%
15,CC1(C)CC([P+](c2ccccc2)(c2ccccc2)c2ccccc2)=NN1,76.6%
16,CCCCCCCCCCCCCCCCN(CC)CC,-54.4% (active)
